The source made the active and inactive calls. The calls were made as follows: active = hit-call score of the fitted dose curve at least 0.9, where 1 is the maximum; inactive = score below 0.9.
The compounds below were run on ABC Transporter (ABCC3), ABCC3 (gene 8714) (assay: LTEA_HepaRG_ABCC3: Life Technologies and Expression Analysis (LTEA) Assay for ABC Transporter (ABCC3) using HepaRG (AID 2283462)). Conditions: mRNA level, 48 h; actives raise or lower the signal.
Description: LTEA_HepaRG is a cell based, multiplexed-readout assay that uses HepaRG, a human liver cell line, with measurements taken at 48 hours after chemical dosing on a 96-well plate.LTEA_HepaRG_ABCC3 is one of 102 assay component(s) measured in the LTEA HepaRG cell culture assay. It is a marker of NR mediated transport.Data from the assay component LTEA_HepaRG_ABCC3 was analyzed into 1 endpoint. This assay endpoint, LTEA_HepaRG_ABCC3, was analyzed with bidirectional fitting relative to DMSO as the negative control and baseline of activity. Using a type of inducible reporter, measures of mRNA induction for gain or loss-of-signal activity can be used to understand regulation of transcription factor activity. To generalize the intended target to other relatable targets, this assay endpoint is annotated to the transporter intended target family, where the subfamily is ABC transporter.
A total of 1060 chemcials from the ToxCast library were tested in eight-point concentration-response experiments. Cell culture and cytotoxicity assays were conducted at Thermo Fisher Scientific's Custom Services facility (Madison, WI). A single lot of human HepaRG cells (Thermo Fisher Scientific, Frederick, MD) was used for the cell culture experiments. 96-well format collagen type I coated plates of human HepaRG cells were prepared using established methods. Briefly, cryopreserved HepaRG cells were thawed, plated at a density of approximately 100,000 cells/well in HepaRG Thaw, Plate, and General Purpose media (HPRG770, Thermo Fisher Scientific), and incubated for 48 hours. 0.5% DMSO was selected as vehicle control to balance the requisite need of DMSO in HepaRG cultures to maintain differentiation (for example, baseline metabolism, proportions of hepatocytes vs. cholangiocytes), while enabling further hepatic receptor pathway activation (for example, PXR and CAR) in response to chemical exposure. 48 hours after plating, the culture medium was replaced with HepaRG Serum-Free Incudtion Media. Cells were exposed to each test chemical in duplicate and maintained in CO2 incubators for another 48 hours. Chemical plates were thawed to room temperature and 200x concentrations of treatment groups were prepared. 8-point conentration-reponse curves were made with the highest exposure at 100 uM, followed by half-log dilutions, all in 0.5% DMSO. Each test plate contained variouse controls, induction positive controls (1mM phenobarbital), cytotoxicity positive controls ([…] aflatoxin B1), vehicle controls (0.5% DMSO), and total lysis controls (0.5% DMSO). Cell morphology images were taken using an Essen IncuCyte FLR automated microscope, with six 96-well plates imaged in about 24 minutes. Images were captured and exported and JPEG files. Spent culture media was transfered to black-well plates for the LDH assay, and remaining media was sorted at -80 C for later use. Cells were treated with RLT buffer and frozen until shipped for gene expression analysis. Total RNA was isolated from the cell suspension in 75 uL of Buffer RLT (Qiagen, Germantown, MD 20874) by Quintiles/Expression Analysis (Durham, NC) using a custom isolation procedure. Total RNA from each plate well was transferred to a preamplification plate. Fluidigm's 96.96 Dynamic ArrayTM (Fluidigm, Amsterdam, the Netherlands) technology was used for gene expression analyses by quantitative reverse transcription polymerase chain reaction (qRT-PCR, performed by Quintiles/Expression Analysis, Durham, NC)89. Standard TaqManTM Assays (Applied Biosystems/ThermoFisher Scientific, Foster City, CA) were used to assess the expression of 93 genes selected based on their selectivity and sensitivity to important hepatic receptors known to be modulated by environmental chemicals; importance in human hepatocyte functionality; and hepatotoxicity. […]
With CS(=O)(=O)c1cc(C(F)(F)F)ccc1C(=O)c1cnoc1C1CC1 the outcome was “inactive”.
With COP(=S)(OC)SCn1nnc2ccccc2c1=O the outcome was “inactive”.
Cn1c(-c2ccccc2)cc(-c2ccccc2)[n+]1C was tested, and the AC50 was 2.67 µM (active).
For CC(C)=CC1C(C(=O)OCc2coc(Cc3ccccc3)c2)C1(C)C (stereo not given), the outcome was “inactive”.
With CC1(C)CCC(=Cc2ccc(Cl)cc2)C1(O)Cn1cncn1 (stereo not given) the outcome was “inactive”.
N#Cc1c(Cl)cccc1Cl was tested, and the outcome was “inactive”.
In the case of CN=C=S, the outcome is reported as “inactive”.
CO/N=C(/C1=NOCCO1)c1ccccc1Oc1ncnc(Oc2ccccc2Cl)c1F was tested, and the AC50 was 6.69 µM (active).
For CCNP(=S)(OC)O/C(C)=C/C(=O)OC(C)C (stereo not given), the outcome was “inactive”.
For O=c1n(Cl)c(=O)n(Cl)c(=O)n1Cl, the outcome was “inactive”.
In the case of COC(=O)NS(=O)(=O)c1ccc(N)cc1, the outcome is reported as “inactive”.
In the case of COP(=O)(OC)O/C(C)=C/C(=O)N(C)C, the outcome is reported as “inactive”.
With Nc1c(Cl)c(F)nc(OCC(=O)O)c1Cl the outcome was “inactive”.
For CC1(C)C(C(=O)OC(C#N)c2cccc(Oc3ccccc3)c2)C1(C)C (stereo not given), the outcome was “inactive”.
CNC(=O)N(C)c1nnc(C(C)(C)C)s1 was tested, and the outcome was “inactive”.
CCOC(=O)C(C)OC(=O)c1cc(Oc2ccc(C(F)(F)F)cc2Cl)ccc1[N+](=O)[O-] (stereo not given) was tested, and the outcome was “inactive”.
In the case of CN/C(=N\[N+](=O)[O-])NCc1cnc(Cl)s1, the outcome is reported as “inactive”.
COC(=O)NC(=S)Nc1ccccc1NC(=S)NC(=O)OC was tested, and the outcome was “inactive”.
With COC(=O)c1c(C(F)F)nc(C(F)(F)F)c(C2=NCCS2)c1CC(C)C the outcome was “inactive”.
With CC(C)C1(C)N=C(c2ncccc2C(=O)O)NC1=O (stereo not given) the outcome was “inactive”.
In the case of COc1cc(Cl)c(OC)cc1Cl, the outcome is reported as “inactive”.
With COCC(C)N(C(=O)CCl)c1c(C)csc1C (stereo not given) the outcome was “inactive”.
CCCCC(O)(Cn1cncn1)c1ccc(Cl)cc1Cl (stereo not given) was tested, and the AC50 was 50 µM (active).
With COP(=S)(OC)Oc1ccc([N+](=O)[O-])c(C)c1 the outcome was “inactive”.
For C=C(C)CN(CC)c1c([N+](=O)[O-])cc(C(F)(F)F)cc1[N+](=O)[O-], the outcome was “inactive”.
CC(C)N1C(=O)N(c2ccccc2)CSC1=NC(C)(C)C was tested, and the outcome was “inactive”.
For CCOc1nc(C(Cl)(Cl)Cl)ns1, the outcome was “inactive”.
For Cc1cnc(C2=NC(C)(C(C)C)C(=O)N2)c(C(=O)O)c1 (stereo not given), the outcome was “inactive”.
In the case of CS(=O)(=O)c1ccc(C(=O)C2C(=O)CCCC2=O)c([N+](=O)[O-])c1, the outcome is reported as “inactive”.
With COC(=O)N(C(=O)N1CO[C@@]2(C(=O)OC)Cc3cc(Cl)ccc3C2=N1)c1ccc(OC(F)(F)F)cc1 the outcome was “inactive”.
CC(C)Nc1nc(Cl)nc(NC(C)C)n1 was tested, and the outcome was “inactive”.
O=C1C2CC=CCC2C(=O)N1SC(Cl)(Cl)Cl (stereo not given) was tested, and the outcome was “inactive”.
For Cc1nc(N(C)C)nc(OC(=O)N(C)C)c1C, the outcome was “inactive”.
With N#CN=C1SCCN1Cc1ccc(Cl)nc1 the outcome was “inactive”.
CNC(=O)Oc1cccc2ccccc12 was tested, and the outcome was “inactive”.
For COc1ccc(-c2ccccc2)cc1NNC(=O)OC(C)C, the outcome was “inactive”.
For CCCN(CC)CC1COC2(CCC(C(C)(C)C)CC2)O1 (stereo not given), the outcome was “inactive”.
CC(C)NC(=O)N1CC(=O)N(c2cc(Cl)cc(Cl)c2)C1=O was tested, and the outcome was “inactive”.
With CCOP(=O)(OCC)Oc1nc(Cl)c(Cl)cc1Cl the AC50 was 80.5 µM (active).
In the case of CCSC(=O)N1CCCCCC1, the outcome is reported as “inactive”.

— PubChem BioAssay (EPA / NIEHS)
